High-throughput results: PubChem BioAssay, several laboratories
Most compounds without a hit are left out; they make up all but 7.2% or so of the library.
A1 inh = caspase 3/7 activation in MEF A1-2A-BIM cells, primary screen, A1 inhibitor project, cell-based, luminescence, HTS | actives 0.066% (n = 330,000) | Caspase-Glo 3/7 luminescence, 3 h; percent of clofoctol response, vehicle zero | caspase activation, % (no concentration beside the values) | AID 2462, 2010;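 active means over half of replicate activation scores above 10%, or exactly half above 10 with the replicate mean above 10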
VLA-4 inh = inhibition in human VLA-4 binding assay, primary screen, VLA-4 allosteric modulator project, MLPCN library, flow cytometry, VLA-4 expressing cells. Integrin alpha-4 (Homo sapiens), P13612. ligand binding flow cytometry. inhibition, % (about 7 µM as worked out from the volumes in the protocol). actives 0.2% (n = 330,000). AID 2557, 2010; in the data active means inhibition above about 50%
AHR act = AHR activators, primary screen, cell-based, luminescence, luciferase reporter, human. Aryl hydrocarbon receptor (Homo sapiens), P35869. actives 2.5% (n = 320,000). AHR-responsive luciferase reporter cells. activation, % at 5 µM; in the data active means activation above about 47%;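 further: 0% = vehicle wells and 100% = reference agonist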
SUMO Mot1 rescue = yeast Mot1-301 growth rescue at high temperature, primary screen, SUMOylation pathway inhibitor project, S. cerevisiae, ATP luminescence, 38.5C; S. cerevisiae Mot1-301 growth rescue; percent above DMSO median, 100 means doubled; growth rescue, % at 18.8 µM; actives 1% (n = 320,000); AID 2716, 2010;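 active means every valid replicate shows activation above 250% relative to neutral control wells; inactive means the rest, any valid replicate at or below 250%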;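 further: OY570 slx delta 5 strain wells were the positive control but not used for scaling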
ALR inh = inhibitors of human ALR sulfhydryl oxidase, primary screen, biochemical, H2O2 detection, HRP-luminol luminescence, single point. purified ALR, DTT oxidation. inhibition, % (concentration not given with the values). AID 485317, 2010. actives 3.8% (n = 290,000);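 active means mean replicate inhibition above about 79%, with every replicate also reaching it, limit read from the data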
Efflux pump mplx = inhibitors of Candida efflux pumps in yeast, primary screen, S. cerevisiae, Nile Red, multiplex; S. cerevisiae Candida pump triplex; inhibition, % at 10 µM; actives 0.44% (n = 330,000); AID 485275, 2010;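 active means plate passing quality check with inhibition over a set limit, or well fluorescence over plate mean plus 4 SD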;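 further: Nile Red retained in pooled yeast measured as flow cytometry median fluorescence; 0% = buffer negative control and 100% = Enniatin B positive control; higher means more Nile Red kept so more efflux inhibition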
Active calls of the source: *; ? = inconclusive; · = no result given; + = active, no number.

SMILES | A1 inh | VLA-4 inh | AHR act | SUMO Mot1 rescue | ALR inh | Efflux pump mplx
Cc1c(OCC(=O)N[C@@H](Cc2ccccc2)C(=O)O)ccc2c3c(c(=O)oc12)CCC3 | 0 | -10 | -1 | 3 | 5 | 0
O=C(N/N=C/c1ccc2c(c1)OCO2)c1ccccn1 | -6 | 11 | 42 | -8 | 0 | 0
C=CCn1c(N)c(C(=O)NCC2CCCO2)sc1=S (stereo not given) | 0 | -4 | 10 | -6 | 99* | 0
CCCc1cc(=O)n2[nH]cc(-c3ccc(Cl)cc3)c2n1 | 0 | 4 | · | 132 | 99* | 0
CCCOC(=O)c1c(NC(=O)CCC(=O)O)sc2c1CCCCC2 | 0 | 3 | -1 | 3 | 89* | 0
O=C(O)C1=C[C@H](c2ccc(Br)cc2)C[C@H](OCc2ccc(CO)cc2)O1 | 1 | · | 0 | -6 | 15 | ·
COc1cc(-n2c(C)nc3cc(C(=O)O)ccc32)cc(OC)c1OC | 0 | 2 | 2 | 4 | -4 | 0
Cc1nc2ccccc2nc1N/N=C/c1ccc(O)cc1 | -2 | -2 | 76* | -20 | 85* | 1
CN1C(=O)N(CC(=O)N2CCN(S(=O)(=O)c3ccc(Cl)s3)CC2)C(=O)C12CCCCC2 | 0 | 6 | -1 | -3 | -1 | 0
CC1CC(C)CN(C(=O)c2ccc3c(c2)N(Cc2ccccc2)CCS3)C1 (stereo not given) | 0 | 14 | 5 | -5 | · | 0
COCC(=O)Nc1nc(-c2ccc(-c3ccccc3)cc2)cs1 | -7 | -23 | -3 | 11 | -3 | 0
O=C(Nc1ccc(O)cc1)c1ccc2c(c1)C(=O)N(Cc1ccco1)C2=O | 0 | 30 | 1 | -2 | 100* | 0
O=C(Cc1ccccc1)Nc1nc(-c2cccs2)cs1 | -1 | 8 | -9 | 111 | -49 | 0
COc1cc(OC)cc(-c2cn[nH]c2N)c1 | 0 | -2 | 6 | 14 | 99* | 0
COc1ccccc1NC(=O)Cn1ncc2c1-c1ccccc1OC2 | 1 | 9 | 59* | -18 | 2 | 0
O=C(NCC1CCCO1)c1cc([N+](=O)[O-])ccc1Cl (stereo not given) | -1 | 15 | 2 | -14 | 95* | 0
CCOC(=O)C1CCN(CC(C)(C)NS(=O)(=O)c2ccccc2)CC1 | 0 | 1 | -2 | 57 | · | 0
CC(=O)OCCNc1nc(-c2ccccc2)nc2ccccc12 | 1 | 20 | 58* | 147 | · | 0
CCOc1ccc(Nc2cc(Nc3ccccc3OCC)nc(C=C(C#N)C#N)n2)cc1 | 0 | 22 | 1 | -18 | -8 | 0
C=CCN=c1scc(-c2ccc(F)cc2)n1/N=C/c1ccccn1 | 0 | 6 | 48* | -8 | -15 | 0
CC[n+]1c(/C=C/c2ccc(OC(C)=O)c(OC)c2)ccc2ccccc21 | 0 | 1 | · | -30 | 57 | 0
CC(C)c1nc(SCC(=O)Nc2ccc(C(=O)O)cc2)c2c3c(sc2n1)CCCC3 | 0 | 5 | -5 | 362 | 99* | 0
Cc1c(Cl)cccc1NS(=O)(=O)c1ccc2c(c1)C1C=CCC1C(c1ccc(C(=O)O)cc1)N2 (stereo not given) | 1 | -87 | 0 | 6 | 98* | 0
N#C/C(=C\c1ccccc1[N+](=O)[O-])c1nc(C2CC2)cs1 | 0 | 11 | 106* | 16 | 73 | 0
COc1cc(C(=O)Nc2cc(C)ccn2)cc(OC)c1OC | -1 | -4 | 56* | 6 | -5 | 0
SMILES | A1 inh | VLA-4 inh | AHR act | SUMO Mot1 rescue | ALR inh | Efflux pump mplx
COC(=O)c1ccc(OC(=O)c2cccnc2SC)cc1 | 0 | 4 | 3 | 4 | · | 0
C/C(=N/Nc1nc(C)cc(C)n1)c1ccc(Br)cc1 | 1 | 7 | 7 | -13 | 1 | 0
O=C(CCNc1cccc(Cl)c1)c1ccco1 | -1 | 16 | 3 | 3 | 97* | 0
COc1ccc([C@H]2CC(=O)C=C(c3ccc(Oc4ccccc4)cc3)C2)cc1OC | -1 | 15 | 8 | 1 | -5 | 0
CC(=O)c1ccc(NC(=S)N2CCN(CCN3C(=O)c4cccc5cccc(c45)C3=O)CC2)cc1 | 1 | 8 | 122* | -3 | 0 | 0
O=C(CN1C(=O)c2ccccc2S1(=O)=O)NCc1cccs1 | ? | -1 | -2 | -13 | -5 | -1
COc1cccc(-n2c(=O)c3c(C)c(C(=O)N(C)C)sc3n(CC(=O)NCC3CCCO3)c2=O)c1 (stereo not given) | 0 | -13 | 0 | 2 | 10 | 0
Oc1[nH]c2ccccc2c1N=Nc1nncc2ccccc12 | -5 | -10 | 6 | -16 | · | 0
COc1ccc(CC(=O)NCc2n[nH]c(=S)n2C)cc1 | 1 | 0 | -2 | 5 | 97* | 0
COc1ccc(C(=O)Nc2nnc(SCC(=O)NCC3CCCO3)s2)cc1OC (stereo not given) | 0 | -2 | 6 | -11 | -5 | 0
CCOC(=O)N1CCC(Nc2c(NCCCN(CC)c3cccc(C)c3)c(=O)c2=O)CC1 | 0 | 1 | -2 | -4 | 99* | 0
COc1ccccc1CNC(=O)c1oc2ccccc2c1C | 2 | 1 | 41 | -10 | -6 | 0
Cc1cccc(-c2c3c(=O)n(C)c(=O)n(C)c3c3cccnn23)c1 | 0 | 19 | 60* | 16 | · | 0
Oc1ccc2ccccc2c1/C=N/Nc1nnc(-c2ncc[nH]2)c2ccccc12 | 0 | -13 | 24 | 46 | -3 | 0
Cc1cc(NC(=S)NC(=O)CC(C)C)ccc1Br | 1 | 5 | 64* | 32 | -8 | 0
CC(C)CC(=O)Nc1nnc(S(=O)(=O)Nc2ccccc2)s1 | 1 | 9 | 0 | -6 | -2 | 0
C[C@H](N)c1nnc(SCc2c(Cl)cccc2Cl)o1 | 2 | 2 | 8 | 20 | -5 | 0
